ALOX12 inh: inhibitors of human 12S-lipoxygenase ALOX12 | P18054 | Potency, µM (doses to about 108 µM), for inactives: top-dose activity change, negative = inhibition, actives largely listed as inhibitors | hit rate 1.1% among 580,000 | purified 12hLO, xylenol orange hydroperoxide absorbance
Target sequence (P18054 whole entry, looked up): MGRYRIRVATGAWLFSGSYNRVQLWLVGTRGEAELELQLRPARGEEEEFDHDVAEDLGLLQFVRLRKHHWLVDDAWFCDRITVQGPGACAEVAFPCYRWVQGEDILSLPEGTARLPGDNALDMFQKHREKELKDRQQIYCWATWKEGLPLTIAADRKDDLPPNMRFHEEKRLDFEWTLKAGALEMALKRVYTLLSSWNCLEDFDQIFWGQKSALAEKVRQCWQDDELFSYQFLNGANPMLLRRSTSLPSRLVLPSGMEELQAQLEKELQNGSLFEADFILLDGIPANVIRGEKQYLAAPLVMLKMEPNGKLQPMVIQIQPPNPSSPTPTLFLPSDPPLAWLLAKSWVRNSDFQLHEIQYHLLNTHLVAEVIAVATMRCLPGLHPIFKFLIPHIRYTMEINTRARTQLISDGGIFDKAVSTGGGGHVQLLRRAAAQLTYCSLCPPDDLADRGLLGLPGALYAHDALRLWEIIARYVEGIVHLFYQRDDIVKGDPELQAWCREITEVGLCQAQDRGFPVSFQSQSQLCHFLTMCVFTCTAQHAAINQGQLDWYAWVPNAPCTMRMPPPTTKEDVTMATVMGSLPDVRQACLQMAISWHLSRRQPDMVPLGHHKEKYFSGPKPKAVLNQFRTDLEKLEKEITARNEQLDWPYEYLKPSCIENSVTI
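Purified human 12hLO at 150 nM in 25 mM Hepes, 0.01% Triton X-100, pH 7.0, preincubated 15 min at room temperature with compound. Reaction started with 40 uM arachidonic acid, 30 min at room temperature. Hydroperoxide measured by Fe-xylenol orange, 573/405 nm absorbance ratio.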
Sfp PPTase inh: inhibitors of Bacillus subtilis Sfp phosphopantetheinyl transferase | Biochemical Sfp PPTase activity, qHTS | hit rate 3.5% among 310,000 | AID 1490 | Potency, µM, inactives show largest response in the series, negative = inhibition, actives largely listed as inhibitors;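 further: the enzyme is Sfp with the accession as filed and its product quenches rhodamine fluorescence; 0% = enzyme reaction without inhibitor and -100% = no enzyme wells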
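Buffer: 50 mM Hepes-Na pH 7.6, 10 mM MgCl2, 0.01% Nonidet P-40, 0.01% BSA. Enzyme 15 nM, pre-exposed to compound 15 min; substrates then added and fluorescence change tracked over 30 min.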
VDR inh: blocks the human vitamin D receptor; P11473; VDR-SRC2-3 peptide fluorescence polarization, 2 h; Potency, µM, inactives show max response, negative = inhibition, most hits filed as inhibitors; hit rate 0.93% among 400,000; AID 504847
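Compounds are added to VDR with labelled SRC2-3 coactivator peptide and held 2 h at room temperature. Inhibition of the VDR–peptide interaction is then read as a change in fluorescence polarization.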
PLK1 PBD block: PLK1 (human) polo-box domain binding inhibition | Plk1 PBD binding of FITC phosphopeptide, fluorescence polarization | hit rate 2.8% among 360,000 | Potency, µM, for inactives: max response, negative = inhibition, actives largely listed as inhibitors; further: series mostly up to about 57 µM; nearly all actives have a fitted effect of over 65% in size
* marks the source's active call; other numbers are inactive results; ? = inconclusive; / = no result given; [ ] = another dose, or the depositor's remark. Rows were chosen to be rich in hits. Some 4.2% of all compounds tested hit in one or more screens of this group. The call rests on the fitted dose curve; in most records, active means well fitted curve in the direction sought with a large enough effect; inconclusive means small, poorly fitted or top-dose-only effect, or another doubt; inactive means no such curve, though single readings can be large; an effect the other way counts as inactive or inconclusive. Unless noted, on the % scale 0 is the no-effect control and ±100 the full control effect; potency means the concentration at half of the fitted maximal effect.

SMILES | ALOX12 inh | Sfp PPTase inh | VDR inh | PLK1 PBD block
COCCNC(=O)/C(C#N)=C/c1ccc(OC(=O)c2cccs2)c(OC)c1 | -16.1% | -2.7% | 70.8µM* | -15.3%
CCOC(=O)c1cccc(C(=O)OCC)n1 | -6.9% | 15.1% | -2.5% | -0.5%
COc1ccc(CN2C(=O)C(n3ccc4ccccc43)c3cc(OC(F)(F)F)ccc32)cc1 (configuration not stated) | 39.8µM* | / | / | /
N#C/C(=C\c1ccccc1)C(=O)NCCN1CCOCC1 | 0.0% | 13.2% | -11.3% | -8.8%
c1ccc(-c2noc(-c3cncnc3NCC3CCCO3)n2)cc1 (configuration not stated) | 54.4% | / | / | /
COC(=O)CSc1cnc2ccccc2n1 | -0.5% | 11.7% | 4.4% | -6.9%
O=C(N/N=C/c1cccnc1)C12CC3CC(CC(C3)C1)C2 | 9.2% | 14.6% | 1.4% | -7.7%
Cc1nnnn1/C(=C\c1ccccc1)C(=O)OCC(=O)Nc1cccc(S(=O)(=O)N(C)C)c1 | -29.5% | / | 44.7µM* | -22.5%
CCCCCCCCCCCCC(O)C(=O)O (configuration not stated) | 1.2%[12.5 µM] | 22.6% | -0.2% | /
Cc1cc(-c2n[nH]c(=S)n2Cc2ccco2)n(C)n1 | -36.5% | 50.1µM* | -10.0% | -10.7%
Cc1noc(C)c1[S+](=O)([O-])N1CCC2(CC1)C(=O)Nc1ccccc12 | 8.8% | / | / | /
CCCSc1nsc(NC(=O)CC)n1 | ? | 10.5% | 9.9% | -19.8%
Cc1cccc(CN2C(=O)/C(=C\c3ccc(C(=O)NCCN4CCOCC4)cc3)Sc3ccccc32)c1 | / | ? | -6.0% | -15.1%
Cc1ccc(-n2c(=O)c3sccc3n(CC(=O)NCc3ccco3)c2=O)cc1 | 0.0% | -5.0% | 4.9% | -5.8%
C=CCSc1nc2sc3c(c2c(=O)n1CC=C)CCc1ccccc1-3 | -18.4% | 44.7µM* | -2.8% | -24.1%
CCc1ccc2[nH]c(=O)c(C(c3nnnn3CCOC)N3CCN(c4ccc(F)cc4)CC3)cc2c1 (configuration not stated) | ? | 17.8µM* | -7.8% | -11.0%
CCc1ccc2nc(NC(=O)c3ccc(N4C(=O)CCC4=O)cc3)sc2c1 | 0.8% | 21.6% | 5.5% | 2.5%
COc1ccc(C(=O)N/N=C(/C)c2ccc(N3CCCCC3)cc2)cc1 | -2.9% | -2.2% | ? | 29.9µM*
O=C(O)c1ccc(N2C(=O)C/C(=C/c3c[nH]c4ccccc34)C2=O)cc1 | -13.0% | / | / | /
COc1cc2c(cc1OC)C(C[C@H]1CN(C(=O)c3ccco3)CC[C@H]1CC(=O)O)=NCC2 | 56.2µM* | / | / | /
O=C(Cc1ccsc1)Nc1cc(F)ccc1F | 4.9% | 12.2% | -3.5% | -3.3%
CN1CCc2cc(NC(=O)Nc3cccnc3)ccc21 | / | / | 11.3% | /
Cc1nc(CSc2ccc(Cl)cc2)cc(N2CCOCC2)n1 | 0.2% | -4.7% | -3.9% | ?
CCN1C(=O)C(O)(C2COC(C)(C)CC2=O)c2cc(Br)ccc21 (configuration not stated) | 11.7% | -2.5% | -2.5% | -6.4%
C=CCN1C=CC=C/C1=C1\SC(=S)N(C)C1=O | ? | ? | -26.1% | -16.2%
SMILES | ALOX12 inh | Sfp PPTase inh | VDR inh | PLK1 PBD block
O=C(Nc1ccccc1Cl)c1ccccc1 | -10.7% | 8.9% | -7.2% | 9.6%
O=c1cc(CN2CCN(Cc3ccc(F)cc3)C(CCO)C2)[nH]c2ccccc12 (configuration not stated) | 35.5µM* | -0.7% | -6.5% | -22.0%
Fc1ccc(N/N=C2/CCSc3sccc32)c(F)c1 | 35.5µM* | -19.9% | -21.5% | ?
O=C(c1ccc(F)cc1)c1ccc(N2CCCC2)cc1 | 31.6µM* | -10.0% | 14.6% | -1.6%
COCCOC(=O)c1c(C)oc2c1cc(NS(=O)(=O)c1ccc(Cl)c(C)c1)c1ccccc12 | -19.2% | / | 6.6% | /
O=c1c2ccccc2nc(COc2ccccc2)n1/N=C/c1cc([N+](=O)[O-])ccc1O | -19.6% | 7.3% | -6.0% | -10.3%
CCN(C(=O)Cn1cc(C(C)=O)c2ccccc21)c1ccccc1 | 1.5% | 3.3% | -12.3% | -4.2%
Cc1ccc(NC(=O)CNC(=O)N2CC(=O)Nc3ccccc32)cc1F | -9.2% | 16.6% | ? | 7.52µM*
CCOc1ccccc1C(C(=O)O)N1CCN(Cc2csc(C)n2)CC1 (configuration not stated) | 60.9% | / | / | /
Cc1ccc2c(c1)c(-c1ccccc1)nc1nnnn12 | 17.1% | 19.0% | -9.4% | 23.8µM*
CCCCCOc1ccc(/C(C)=N/NC2=NCCN2)cc1 | ? | -6.8% | 10.1% | 4.5%
Cc1cccc(-c2ccc3[nH]c4c(c3c2)CCN2C[C@@H]([C@H](C)O)[C@@H](N(C)C(=O)NC3CCCCC3)C[C@@H]42)c1 | 34.8% | / | / | -2.5%
CCc1ccc(Nc2n[n+](-c3ccccc3)c(-c3c(Cl)cccc3Cl)s2)cc1 | ? | 70.8µM* | ? | -19.4%
O=C(CSc1nnnn1-c1ccc(Cl)cc1)N1CCc2ccccc2C1 | ? | 1.2% | -10.6% | -11.6%
O=C(NCc1ccco1)c1cnccn1 | ? | 39.8µM* | -9.4% | -13.5%
COc1ccc(C2NC(=S)NC3=C2CCc2cc(OC)ccc23)cc1 (configuration not stated) | 28.2µM* | -11.4% | ? | ?
O=C(CN1C(=O)CCC1=O)Nc1nc(-c2ccc3ccccc3c2)cs1 | -13.5% | 8.1% | -17.8% | 0.8%
Cc1nc(NC(=O)CCc2ccccc2)sc1C | ? | 39.8µM* | 89.1µM* | 15µM*
O=C(c1ccc([N+](=O)[O-])cc1)N1CCN(Cc2ccccc2[N+](=O)[O-])CC1 | -23.8% | 50.1µM* | -1.5% | -15.8%
Cc1ccc(NC(=O)Nc2sc(=S)n(C)c2C)cc1 | / | 56.2µM* | -11.4% | ?
O=C(O)c1ccc(COc2ccccc2/C=C2\NC(=O)N(Cc3ccc(F)cc3)C2=O)cc1 | ? | -26.7% | -3.8% | 67µM*
C=CCn1c(SCc2nc3ccccc3c(=O)[nH]2)nc2ccccc2c1=O | 453.9% | 50.1µM* | 0.8% | -8.7%
CC(=O)O[C@@]12CO[C@@H]1C[C@H](O)[C@@]1(C)C(=O)[C@H](O)C3=C(C)[C@@H](OC(=O)[C@H](O)[C@@H](NC(=O)OC(C)(C)C)c4ccccc4)C[C@@](O)([C@@H](OC(=O)c4ccccc4)[C@H]21)C3(C)C | -6.2%[22.9 µM] | / | / | /
O=C(NCc1ccc(F)cc1)c1cccc2c1C(=O)c1ccc(N3CCC(Cc4ccccc4)CC3)cc1S2(=O)=O | -1.8% | / | -15.2% | ?
COc1ccc(S(=O)(=O)N(c2onc(C)c2Cl)S(=O)(=O)c2ccc(OC)c(OC)c2)cc1OC | 17.8µM* | 11.5% | -10.6% | -8.8%
SMILES | ALOX12 inh | Sfp PPTase inh | VDR inh | PLK1 PBD block
CNc1ccccc(C(=O)/C=C/c2ccccc2OC)c1=O | ? | 31.6µM* | ? | -22.5%
COc1ccc(N/N=C(/C#N)S(=O)(=O)C(C)(C)C)cc1 | ? | 17.0% | 12.9% | -8.6%
O=C1c2ccccc2C(=O)N1c1ccc(Cl)cc1 | / | 8.3% | / | /
Cc1ccc(-c2nc3c(c(=O)c4ccccc4n3C)c(=O)n2Cc2ccco2)cc1 | 18.4% | 3.98µM* | -16.3% | -15.6%
Cc1ccc(C)c(NC(=O)CSc2nnc(CSc3nc(C)cc(C)n3)n2Cc2ccco2)c1 | -18.3% | 44.7µM* | -2.6% | -11.2%
O=C1C2ON(c3ccc(Cl)cc3)C(c3ccco3)C2C(=O)N1c1ccccc1 (configuration not stated) | 0.0%[57.4 µM] | 31.6µM* | ? | -9.3%
